In PubChem BioAssay one finds composite z-score, z-score and composite Z-score data, which are given here for six molecules.

For experiment [1], the system named is Human papillomavirus type 1a protein E7 (residues 44-93). Put plainly: small molecules binding HPV E7 44-93 – biochemical, small-molecule microarray, residues 44-93, 635 nm fluorescence, primary screen (AID 1108).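 Also: E7 fragment applied at 1 µg/mL in TBST for 1 h at 4 C; score combines spot fluorescence with its signal to noise ratio.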 The conditions noted are these: fluorescence 635 nm, higher = more signal.
Experiment [2] can be described thus: hepatitis C replication reporter changes, two-sided – Huh7 cells, luciferase reporter, HCV replication inhibitor project, primary screen (AID 1109).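 Also: huh7 hepatoma cells harbouring a luciferase neomycin HCV replicon reporter; luciferase luminescence as measure of HCV replicon replication; test concentration not given here.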 The conditions noted are these: Huh7 HCV replicon luciferase reporter, 48 h; higher = more signal.
The target of experiment [3] is Left-right determination factor 2 (Homo sapiens) (UniProt O00292). Put plainly: small molecules binding LEFTY2 protein – biochemical, small-molecule microarray, 635 nm fluorescence scan, primary screen (AID 1110). As to conditions: higher = more signal.
Left-right determination factor 2 (Homo sapiens), sequence (O00292 whole entry, looked up): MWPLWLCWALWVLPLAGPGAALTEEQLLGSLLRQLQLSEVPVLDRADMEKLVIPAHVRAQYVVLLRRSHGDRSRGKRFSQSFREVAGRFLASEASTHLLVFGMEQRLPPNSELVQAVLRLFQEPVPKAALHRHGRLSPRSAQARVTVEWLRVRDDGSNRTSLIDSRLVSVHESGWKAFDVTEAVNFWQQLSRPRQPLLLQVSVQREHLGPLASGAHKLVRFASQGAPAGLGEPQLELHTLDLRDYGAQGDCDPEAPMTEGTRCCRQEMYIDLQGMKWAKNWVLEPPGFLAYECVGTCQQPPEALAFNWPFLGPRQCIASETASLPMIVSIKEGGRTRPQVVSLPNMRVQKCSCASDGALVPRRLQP
The target of experiment [4] is Calmodulin-1 (Homo sapiens) (UniProt P0DP23). Put plainly: small molecules binding calmodulin-1 with EGTA – biochemical, small-molecule microarray, Cy5-labelled CALM1, profiling panel (AID 1111).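 Also: labelled calmodulin applied in Tris saline Tween buffer holding calcium plus EGTA and DTT.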 As to conditions: Cy5-CALM1 binding fluorescence, higher = more signal.
For experiment [5] the target is unchanged. Put plainly: small molecules binding Ca-loaded calmodulin-1 – biochemical, small-molecule microarray, Cy5-labelled CALM1, plus calcium, artefact control for SMM control-protein annotation, profiling panel (AID 1112).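 Also: score merges spot fluorescence with signal to noise from triplicate slides.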 As to conditions: Cy5-CALM1 binding fluorescence, higher = more signal.
Experiment [6] is described as follows: probe aWnt5a binding to arrayed compounds – biochemical, biotinylated probe, 635/667 nm fluorescence, primary screen (AID 1113).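 Also: score merges 667 nm fluorescence intensity with signal-to-noise per printed feature.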 As to conditions: small-molecule microarray, higher = more signal.
The nature of experiment [7]: probe aShh binding to arrayed compounds – biochemical, biotinylated probe, 635/667 nm fluorescence, primary screen (AID 1114).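 Also: probe is biotin-labelled aShh protein from a stem cell growth factor screen; measures binding of labelled protein to compounds printed on the slide; score merges feature fluorescence at 667 nm with signal-to-noise.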 The conditions noted are these: small-molecule microarray, higher = more signal.
A short description of experiment [8]: probe aNog binding to arrayed compounds – biochemical, biotinylated probe, 635/667 nm fluorescence, primary screen (AID 1115).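 Also: probe is biotinylated aNog protein used at 0.15 µg/mL for 1 h at 4 C; z-score combines 667 nm fluorescence of each spot with its signal to noise.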 As to conditions: small-molecule microarray, higher = more signal.
For experiment [9], the target named is Torsin-1A-interacting protein 1 (Homo sapiens) (UniProt Q5JTV8). Put plainly: compound microarray binding of lysate hLAP1 – cell lysate, small-molecule microarray, COS7 lysate, 635/667 nm fluorescence, primary screen (AID 1116). As to conditions: 635 nm fluorescence, higher = more signal.
Torsin-1A-interacting protein 1 (Homo sapiens), sequence (Q5JTV8 whole entry, looked up): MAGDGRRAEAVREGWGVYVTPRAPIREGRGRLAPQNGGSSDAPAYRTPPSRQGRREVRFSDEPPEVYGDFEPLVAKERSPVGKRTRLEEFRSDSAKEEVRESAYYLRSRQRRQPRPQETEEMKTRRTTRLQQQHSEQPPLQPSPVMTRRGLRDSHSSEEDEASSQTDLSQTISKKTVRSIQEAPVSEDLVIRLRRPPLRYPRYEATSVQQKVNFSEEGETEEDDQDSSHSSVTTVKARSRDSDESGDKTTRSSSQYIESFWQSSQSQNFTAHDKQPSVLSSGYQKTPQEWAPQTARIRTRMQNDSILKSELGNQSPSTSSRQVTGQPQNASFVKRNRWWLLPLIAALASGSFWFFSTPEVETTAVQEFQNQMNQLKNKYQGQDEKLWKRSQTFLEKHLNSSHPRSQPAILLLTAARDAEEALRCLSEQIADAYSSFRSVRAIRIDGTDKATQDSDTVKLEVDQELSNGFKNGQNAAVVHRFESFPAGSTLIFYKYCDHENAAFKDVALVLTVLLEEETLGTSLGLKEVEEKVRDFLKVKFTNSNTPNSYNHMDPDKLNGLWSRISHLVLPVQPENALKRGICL
Experiment [10] has as its target Alpha-bungarotoxin (Bungarus multicinctus) (UniProt P60615). Put plainly: compounds binding labelled alpha-BTX control protein – biochemical, small-molecule microarray, Alexa647 label, 635/667 nm fluorescence, artefact control for SMM control protein annotation, profiling panel (AID 1117). As to conditions: alpha-BTX-A647 binding fluorescence, higher = more signal.

Another experiment deals with Albumin (Bos taurus) (UniProt P02769). Put plainly: compounds binding labelled BSA control protein – biochemical, small-molecule microarray, Alexa647 label, 635/667 nm fluorescence, artefact control for SMM control protein annotation, profiling panel (AID 1118).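 Also: score merges 667 nm emission intensity and signal-to-noise per printed compound spot.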 The conditions noted are these: BSA-A647 binding, fluorescence 635 nm, higher = more signal.
Albumin (Bos taurus), sequence (P02769 whole entry, looked up): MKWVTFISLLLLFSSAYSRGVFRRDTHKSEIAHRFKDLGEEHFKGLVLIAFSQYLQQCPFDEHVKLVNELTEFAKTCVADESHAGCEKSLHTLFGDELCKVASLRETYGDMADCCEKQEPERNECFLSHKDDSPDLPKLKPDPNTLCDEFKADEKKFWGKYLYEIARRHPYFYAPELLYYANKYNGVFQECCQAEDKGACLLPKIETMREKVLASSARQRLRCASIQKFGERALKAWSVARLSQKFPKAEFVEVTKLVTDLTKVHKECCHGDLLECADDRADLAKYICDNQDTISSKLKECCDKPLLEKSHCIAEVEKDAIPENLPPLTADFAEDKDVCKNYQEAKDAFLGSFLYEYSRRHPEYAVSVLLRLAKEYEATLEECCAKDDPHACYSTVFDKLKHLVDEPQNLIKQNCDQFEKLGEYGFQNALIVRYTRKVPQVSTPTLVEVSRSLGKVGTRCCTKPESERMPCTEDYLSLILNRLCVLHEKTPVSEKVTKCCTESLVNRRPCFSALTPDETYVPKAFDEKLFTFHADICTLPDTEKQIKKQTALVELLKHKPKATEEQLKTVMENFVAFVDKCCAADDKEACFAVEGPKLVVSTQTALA
The nature of experiment [11]: probe aXIP binding to arrayed compounds – biochemical, NeuroSMM set, 635/667 nm fluorescence, primary screen (AID 1119).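 Also: probe is the protein aXip251-270 applied at 1 µg/mL to compound-printed slides; binding of probe to printed compounds measured as 667 nm fluorescence plus signal to noise.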 The conditions noted are these: small-molecule microarray, higher = more signal, called active from +8 up or from −8 down.
A short description of experiment [12]: probe aNOTCH3 binding on compound microarray – biochemical, small-molecule microarray, 635/667 nm fluorescence, primary screen (AID 1120).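 Also: probe is a biotin-tagged antibody raised against NOTCH3 rather than NOTCH3 protein; score merges spot fluorescence near 667 nm with spot signal to noise.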 The conditions noted are these: higher = more signal.
Experiment [13] is described as follows: probe aNOTCH2 binding on compound microarray – biochemical, small-molecule microarray, 635/667 nm fluorescence, primary screen (AID 1121).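 Also: score merges feature fluorescence read at 667 nm with its signal to noise.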 The conditions noted are these: higher = more signal.
Experiment [14] has as its target Carbonic anhydrase 2 (Homo sapiens) (UniProt P00918). Put plainly: compounds binding carbonic anhydrase 2 – biochemical, small-molecule microarray, Alexa647-labelled CAII, profiling panel (AID 1122). As to conditions: CAII-A647 binding fluorescence, higher = more signal.
Experiment [15] is described as follows: COS7 lysate on small-molecule microarray, probe aHis, 635 nm (AID 1123).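 Also: z-score combines 667nm fluorescence intensity with signal-to-noise per printed compound spot.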 As to conditions: COS7 cell lysate, fluorescence, higher = more signal.
The nature of experiment [16]: probe aLAP1 signal on lysate-treated microarray – cell lysate, small-molecule microarray, COS7 lysate, primary screen (AID 1124).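 Also: lysate comes from COS7 cells expressing LAP1 and is applied at 0.3 µg/mL; score merges spot fluorescence near 667 nm with signal-to-noise over triplicate slides.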 As to conditions: probe aLAP1, fluorescence, higher = more signal.
Another experiment deals with Sam68 (KHDRBS1). Put plainly: compounds binding KHDRBS1 protein – biochemical, small-molecule microarray, 635 nm fluorescence, primary screen (AID 1125).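 Also: score merges 667 nm channel intensity with signal to noise over triplicate slides.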 The conditions noted are these: higher = more signal.
The test system of experiment [17] is Chordin-like protein 2 (CHRDL2). Put plainly: compounds binding chordin-like 2 – biochemical, small-molecule microarray, 635 nm fluorescence, primary screen (AID 1126).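 Also: printed compound slides probed with Chrdl2 protein at 4 µg/mL for 1 h at 4 C; score merges 667 nm emission intensity with signal to noise over three replicate slides.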 The conditions noted are these: fluorescence 635 nm, higher = more signal.
The target in experiment [18] is Concanavalin-A (Canavalia ensiformis) (UniProt P02866). Put plainly: compounds binding concanavalin A lectin – biochemical, small-molecule microarray, Alexa647 label, 635 nm, artefact control for SMM control protein annotation, primary screen (AID 1127).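 Also: z combines 667 nm emission intensity with signal-to-noise across three replicate slides.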 As to conditions: ConA-A647 binding fluorescence, higher = more signal.
Concanavalin-A (Canavalia ensiformis), sequence (P02866 whole entry, looked up): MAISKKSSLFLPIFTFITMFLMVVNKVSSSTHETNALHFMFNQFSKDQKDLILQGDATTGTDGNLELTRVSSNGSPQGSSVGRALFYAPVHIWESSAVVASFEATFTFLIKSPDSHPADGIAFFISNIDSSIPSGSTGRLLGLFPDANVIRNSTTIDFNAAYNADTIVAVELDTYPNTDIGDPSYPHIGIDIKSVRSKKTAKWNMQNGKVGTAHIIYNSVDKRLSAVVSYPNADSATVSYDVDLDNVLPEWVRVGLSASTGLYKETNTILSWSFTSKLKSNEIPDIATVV

Structures are written as SMILES. Activity calls are given as the source filed them.

Alpha-bungarotoxin (Bungarus multicinctus), sequence (P60615 whole entry, looked up): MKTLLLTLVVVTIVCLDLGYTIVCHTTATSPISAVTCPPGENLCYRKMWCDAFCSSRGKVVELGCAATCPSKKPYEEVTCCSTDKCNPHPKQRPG

Turning to `CC(=O)OC[C@H]1O[C@@H](ON=C2[C@H]3CCn4c(=O)n(-c5ccccc5)c(=O)n4[C@H]3[C@H](O)[C@@H]3O[C@H]23)[C@H](OC(C)=O)[C@@H](OC(C)=O)[C@@H]1OC(C)=O`, the composite z-score in experiment [1] is 1.08; in experiment [3], 0.664; in [4], -0.0898; in experiment [5], -0.268; in [6], -0.101; in [7], 0.0902. Moreover, the composite z-score in [8] was -0.0563; in experiment [9] it was 0.479; in experiment [10] it was 0.393; with Albumin (Bos taurus) it was 0.0931; in experiment [12] it was 0.086; in experiment [13], -0.186. Further, the composite z-score in [14] worked out at 0.541; in experiment [15], 1.09; in experiment [16], 0.0273; in the experiment on Sam68 (KHDRBS1), 1.07; in [17], 0.544; in [18], 0.339. Also, the z-score in experiment [2] is -3.07. The composite Z-score in [11] was 0.0029 (inactive).
As to `CC(CCN1CCCc2nc(C)c(C)cc21)=NO[C@H](C)c1cn([C@H](CO)Cc2ccccc2)nn1`, the composite z-score in [1] was 1.01; in [3], 0.796; in [4] it was -0.276; in [5], -0.519; in experiment [6], -0.0704; in experiment [7], -0.16. The composite z-score in [8] is 0.029; in [9], 0.613; in experiment [10], -0.207; with Albumin (Bos taurus), 0.177; in [12] it was 0.159; in experiment [13] it was -0.112. Also, the composite z-score in experiment [14] is 0.236; in experiment [15], 0.497; in experiment [16] it was 0.0249; in the experiment with Sam68 (KHDRBS1) it was 1.28; in experiment [17] it was 0.618; in experiment [18], -0.113. Besides, the z-score in experiment [2] was -1.73. Besides, the composite Z-score in experiment [11] was 0.271 (inactive).
With `O=C(NN=C1C[C@@H](O)[C@@H](O)[C@@H]2[C@@H]3C(=O)N(Cc4ccccc4)C(=O)[C@@H]3CC[C@H]12)OCc1ccccc1`, the composite z-score in experiment [1] is -0.401; in experiment [3], 0.524; in experiment [4] it was -0.293; in experiment [5], -0.406; in experiment [6], -0.124; in experiment [7], -0.2. In addition, the composite z-score in [8] was 0.0313; in experiment [9], 0.305; in experiment [10] it was -0.016; with Albumin (Bos taurus), 0.055; in experiment [12], -0.118; in experiment [13], -0.17. In addition, the composite z-score in experiment [14] was -0.253; in [15], -0.771; in experiment [16] it was 0.0639; with Sam68 (KHDRBS1) it was -0.0039; in experiment [17], 0.36; in experiment [18] it was -0.085. In experiment [2], this molecule came in with a z-score of 0.0011. Also, in experiment [11], the composite Z-score is 0.0005 (inactive).
On to `COC(=O)CC=C[C@@H](C)[C@@H](C=NOC[C@@H](O)COCc1ccco1)NS(=O)(=O)c1ccc(C)cc1`, for which the composite z-score was -1.24 in [1]; 1.04 in experiment [3]; -2.79 in experiment [4]; -2.64 in experiment [5]; -0.166 in experiment [6]; -0.162 in experiment [7]. The composite z-score was -0.252 in experiment [8]; -0.435 in [9]; -0.672 in [10]; -1.17 with Albumin (Bos taurus); -0.169 in experiment [12]; -0.0854 in experiment [13]. The composite z-score in experiment [14] was -0.485; in [15], -1.36; in [16], -0.504; with Sam68 (KHDRBS1), -0.866; in experiment [17], 1.52; in [18], -2.76. For the same molecule, the z-score in experiment [2] is -0.42. For the same molecule, in [11], the composite Z-score was -0.553 (inactive).
For the molecule `CO[C@H]1C[C@@H]2C[C@H](O)CC(CC(=O)O[C@@H](C=CCC(C)C)C[C@@H]3CC[C@H](C)[C@@H](C1)O3)O2`, the composite z-score was 1.27 in experiment [1]; 0.748 in experiment [3]; -0.126 in experiment [4]; -0.468 in experiment [5]; -0.0194 in experiment [6]; 0.0815 in experiment [7]. Moreover, the composite z-score in [8] was -0.447; in experiment [9], 0.536; in experiment [10], 1.63; with Albumin (Bos taurus), 0.603; in [12], 0.0824; in [13], -0.193. For the same molecule, the composite z-score in [14] was 0.276; in experiment [15], 1.12; in experiment [16], -0.0223; with Sam68 (KHDRBS1), 1.3; in experiment [17], 0.629; in experiment [18] it was 0.389. Further, the z-score in experiment [2] is -0.763. In experiment [11], the composite Z-score was -0.349 (inactive).
For `COc1ccc(OC[C@@H]2CC3[C@@H](c4ccc(Br)cc4)[C@H](C)CC[C@H]3C(=O)O2)cc1` (stereo not given in full), the composite z-score in [1] was -0.722; in experiment [3] it was 0.418; in experiment [4] it was -0.991; in [5], -0.642; in experiment [6], -0.158; in experiment [7], -0.367. In addition, the composite z-score is -0.0003 in experiment [8]; 0.308 in experiment [9]; 0.287 in experiment [10]; 0.733 with Albumin (Bos taurus); -0.023 in experiment [12]; -0.18 in experiment [13]. For the same molecule, the composite z-score in experiment [14] is -0.117; in experiment [15] it was -0.037; in [16], 0.196; in the experiment on Sam68 (KHDRBS1), -0.218; in experiment [17] it was 0.584; in [18], -0.758. Besides, the z-score in experiment [2] was -0.312. In experiment [11], the composite Z-score is -0.644 (inactive).
